# HepG2 tox – HepG2 cytotoxicity, counter-screen for TGF-b inhibitors | actives 0.76% (n = 410,000) | Potency, µM (doses to about 46.1 µM), for inactives: at the highest dose activity change, negative = cytotoxicity, hits mostly cytotoxic | HepG2 CAGA-GFP viability, ATP luminescence, 18 h; note: potency is the fitted concentration of half-maximal effect
#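 CellTiter-Glo luminescence gave cytotoxicity after 18 hours at 37 degrees C. The cells were HepG2 CAGA-GFP in 1% FBS DMEM, stimulated with 500 pg/mL TGF-beta after compound addition. %Activity was normalised to no-cell wells (complete cell-killing) and DMSO (no toxicity), and curves were fitted and classified.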
# IL1B secr inh – blocks inflammasome-driven IL-1 beta release; actives 4.7% (n = 360,000); activity change, % at 57.5 µM; THP-1 LPS/ATP IL-1B secretion, AlphaLISA, 16 h; stronger effect = lower value; in the data active = activity change below about -50%; inconclusive = mostly about -30% to -49%; note: % is set by controls: 0 for no effect and ±100 for the full control effect
#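 Secreted IL-1B measured by AlphaLISA bead assay after 16 h compound exposure of THP-1 cells; compounds (final up to 57.5 uM) added 1 h before LPS (250 ng/mL) and ATP (1.25 mM) stimulation; lower signal means less secretion.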
# DT40 TDP1 no CPT – qHTS for Inhibitors of human tyrosyl-DNA phosphodiesterase 1 (TDP1): qHTS in cells in absence of CPT | DT40 Tdp1-/- hTDP1 cells, no CPT, ATP luminescence, 48 h | Potency, µM (top dose mostly 46.2 µM), for inactives: top-dose activity change, negative = growth inhibition, usual class: inhibitors | actives 15% (n = 420,000) | AID 686978, 2013; note: potency is the fitted concentration of half-maximal effect; % is set by controls: 0 for no effect and ±100 for the full control effect; nearly all actives have a fitted effect of over 55% in size
#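 Chicken DT40 Tdp1-/- cells stably complemented with human TDP1 were seeded at 400 cells/well with DMSO in place of 20 nM camptothecin. After compound pinning, cells grew at least 48 hr at 37 °C; viability read by CellTiter-Glo luminescence.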
# TDP1 cell CPT – DT40-hTDP1 cell growth loss with CPT; actives 12% (n = 420,000); Potency, µM (top dose mostly 46.2 µM), inactives show at the highest dose activity change, negative = growth inhibition, hits mostly inhibitors; chicken DT40 Tdp1-/-;hTDP1 cells + 20 nM CPT, ATP luminescence, 48 h; AID 686979; note: potency is the fitted concentration of half-maximal effect; % is set by controls: 0 for no effect and ±100 for the full control effect; nearly all actives have a fitted effect of over 55% in size
#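 Chicken DT40 Tdp1-/- cells stably complemented with human TDP1 were seeded at 400 cells/well in medium containing 20 nM camptothecin, exposed to pin-transferred compounds, and grown at 37 °C for at least 48 hr. Viability was read as ATP luminescence.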
# S-ASM inh – blocks human secretory acid sphingomyelinase | P17405 | placental ASM, HMU-PC fluorogenic substrate, 60 min | Potency, µM (series often up to 57.5 µM), for the others: at the top dose activity change, negative = inhibition, usual class: inhibitors | actives 0.006% (n = 340,000); note: potency is the fitted concentration of half-maximal effect
# Target sequence (P17405 47-631 limits assumed): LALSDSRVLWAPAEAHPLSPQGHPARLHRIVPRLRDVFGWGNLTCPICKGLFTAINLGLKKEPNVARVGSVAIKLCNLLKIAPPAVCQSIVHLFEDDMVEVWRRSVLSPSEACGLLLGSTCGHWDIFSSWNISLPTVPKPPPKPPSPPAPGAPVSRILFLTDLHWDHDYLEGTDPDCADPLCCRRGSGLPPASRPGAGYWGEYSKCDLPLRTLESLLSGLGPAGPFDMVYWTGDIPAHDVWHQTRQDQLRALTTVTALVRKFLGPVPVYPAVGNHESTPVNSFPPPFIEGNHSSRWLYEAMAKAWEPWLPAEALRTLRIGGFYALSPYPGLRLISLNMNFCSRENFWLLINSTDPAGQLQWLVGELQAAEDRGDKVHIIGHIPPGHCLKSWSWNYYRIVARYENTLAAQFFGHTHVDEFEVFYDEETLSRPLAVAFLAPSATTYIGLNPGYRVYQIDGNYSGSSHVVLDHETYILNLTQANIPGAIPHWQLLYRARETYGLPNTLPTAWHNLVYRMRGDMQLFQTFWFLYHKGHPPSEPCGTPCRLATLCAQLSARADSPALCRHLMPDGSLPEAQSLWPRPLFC
#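 Steps: dispense placental human ASM, pin compound, wait 10 min at room temperature, add HMU-PC0 substrate at 9 uM final, incubate 60 min at 37 °C, add stop solution raising pH to 10, read fluorescence.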
# TGFb inhibitor – TGF-b pathway inhibition | HepG2 CAGA-GFP TGF-b/SMAD3 reporter, GFP fluorescence, 18 h; TGF-beta stimulated, 500 pg/mL final | actives 1.2% (n = 410,000) | Potency, µM (doses to about 46.1 µM), for inactives: top-dose activity, negative = inhibition, most hits filed as inhibitors; note: potency is the fitted concentration of half-maximal effect; % is set by controls: 0 for no effect and ±100 for the full control effect; nearly all actives have a fitted effect of over 65% in size
#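 Per well, imaged GFP fluorescence of HEPG2 CAGA-GFP cells gives the signal; cells get compound, then TGF-beta (500 pg/mL final), 18 h at 37 degrees C; %Activity versus -TGF-beta and +DMSO controls.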
# * marks the source's active call; other numbers are inactive results; i = inactive; ? = inconclusive; . = no result shown. Only some compounds are listed: those with a hit (about 19% of all), similar ones and a draw of the others. Unless noted, calls come from the whole dose curve; as a rule, active = well fitted curve in the direction sought with a large enough effect; inconclusive = small, poorly fitted or top-dose-only effect, or another doubt; inactive = no such curve, though single readings can be large; an effect the other way counts as inactive or inconclusive.
SMILES,HepG2 tox,IL1B secr inh,DT40 TDP1 no CPT,TDP1 cell CPT,S-ASM inh,TGFb inhibitor
Cc1ccc(SCCOCCN2CCc3ccccc3C2)cc1,-24%,6,16µM*,?,-1%,2%
O=C(O)c1cc(NC(=O)c2cccc(F)c2)cc(NC(=O)c2cccc(F)c2)c1,14%,4,-13%,4%,4%,-6%
COc1cccc(NC(=O)CN(C)C(=O)c2cc(S(=O)(=O)NCc3ccccc3)ccc2C)c1,-2%,0,-21%,-9%,-1%,9%
O=C(CCC1CCCCC1=O)c1ccccc1 (stereo not given),-8%,-5,-1%,-3%,4%,-3%
O=C(c1ccc(O)cc1)c1ccc(C(=O)c2ccc(O)cc2)cc1,-1%,0,?,-28%,1%,?
NC(=O)c1nsc(C(=O)N(c2ccccc2)C(C(=O)NCc2ccc(F)cc2)c2ccco2)c1N (stereo not given),8%,24,?,?,i,-27%
Cc1nnc(N2CCC(C(=O)N3CCCCC3)CC2)c2nn(-c3ccc(Cl)cc3)c(C)c12,-20%,-28,?,21µM*,43%,?
OC(c1cc(F)cc(Cl)c1)c1ncc(-c2ccc3ccccc3c2)[nH]1 (stereo not given),-106%,5,13µM*,18µM*,.,18µM*
C#CCOCCOCCOCCNc1nc(N2CCN(C(=O)CCCCCCCCCCNC(=O)[C@H](CCCCN)n3cc(C[C@@H](C)CC)nn3)CC2)nc(N2CCN(C(=O)CCCCCCCCCCNC(=O)[C@@H]([C@H](C)O)n3cc(C)nn3)CC2)n1,13µM*,?,5.2µM*,4.6µM*,-22%,?
O=C(Nc1ccccc1)N1CC2(CCN(C(=O)c3ccco3)CC2)C1,.,.,-4%,3%,.,.
COC(=O)c1ccc(N2C(=O)CC(Sc3n[nH]c(C)n3)C2=O)cc1 (stereo not given),-28%,15,5.2µM*,2.1µM*,0%,0%
CS(=O)(=O)c1ccc(Nc2nc(C(N)c3ccccc3)cs2)cc1 (stereo not given),-1%,-5,?,?,.,2%
COc1cccc(-c2nc3c(c(C)nn3-c3ccccc3)c3cc(OC)c(OC)cc23)c1,-12%,.,-16%,-8%,.,?
CCOc1ccc(CNC(=O)Cc2ccc(NC(=O)N3CCCCc4ccccc43)cc2)cc1OC,-16%,.,?,?,.,-18%
O=C(CCn1cnc2onc(-c3ccc(F)cc3)c2c1=O)N1CCN(c2cccc(Cl)c2)CC1,-21%,.,16µM*,16µM*,.,-2%
CCNc1ccc(/C=C/c2ccnc3ccccc23)cc1,-24%,.,4µM*,-109%,.,0%
CCOC(=O)C(Cc1ccc(NC(=O)/C(=C/c2ccccc2)NC(=O)c2ccccc2)cc1)N1C(=O)c2ccccc2C1=O (stereo not given),-1%,26,5.8µM*,5.2µM*,3%,-2%
O=C(CCN1CCCCO1)N1CCCC(N2CCN(c3ccc(F)cc3)CC2)C1 (stereo not given),2%,14,12%,-2%,0%,5%
CC1CCN(S(=O)(=O)c2ccc3nc(-c4cccnc4)cc(C(=O)NCCCOC(C)C)c3c2)CC1,4%,.,11%,4%,.,0%
CC[C@@H](C)[C@@H]1CN([C@@H](CN2CCC[C@H]2CN2C(N)=NC[C@H]2CC(C)C)C(C)C)C(=N)N1CCc1ccc(Cl)c(Cl)c1,-43%,-60*,?,?,-3%,-6%
CC(C)n1ncc2c(C(=O)Nc3cccc(S(=O)(=O)N(C)C)c3)cc(C3CC3)nc21,-37%,.,9.2µM*,18µM*,-17%,-28%
COc1cccc(CNC(=O)COCc2cc(-c3ccc4c(c3)OCO4)on2)c1,-15%,.,?,?,.,?
COc1cc(C(O)c2nc(-c3ccc(F)c(Cl)c3)cs2)ccc1F (stereo not given),-43%,?,?,?,.,-23%
COc1ccc2c(=O)c(-c3ccc(C)cc3)c(-c3ccccc3)oc2c1,-12%,0,7.3µM*,12µM*,?,-7%
O=C(c1c[nH]c2ccccc12)C(O)C(c1ccccc1)N1CCOCC1 (stereo not given),-36%,19,?,-20%,-3%,9%
SMILES,HepG2 tox,IL1B secr inh,DT40 TDP1 no CPT,TDP1 cell CPT,S-ASM inh,TGFb inhibitor
Cc1nnc2nc(-c3ccccc3)nc(-c3ccccc3)n12,0%,-8,15µM*,?,-6%,-11%
Cc1ccc2c(=O)cc(C(=O)Nc3sc4c(c3C(=O)NCc3ccco3)CCC4)oc2c1C,-4%,.,6%,1%,.,-11%
O=C(C[n+]1cccc(Cl)c1)c1ccc(O)c(O)c1,6%,.,-24%,6%,.,6%
COc1ccc(-c2nc(SCC(=O)NC3CCCC3)c(-c3ccc(OC)cc3)[nH]2)cc1,-20%,-11,16µM*,?,-19%,?
O=C(c1ccc(CS(=O)c2cccc(Cl)c2)o1)N1CCCCCC1 (stereo not given),-24%,2,23µM*,-8%,0%,-22%
CCCCCOc1ccc(/C=C/C(=O)Nc2sc3c(c2C(=O)OCC)CCC3)cc1OC,-93%,.,?,-5%,.,?
CCn1c(SCC(=O)NC2CCCCC2)nnc1-c1cccs1,2%,0,-16%,1%,5%,-9%
CC1(C)CC2CC(C)(CN2S(=O)(=O)c2ccc(F)cc2F)C1 (stereo not given),-8%,14,5.8µM*,?,0%,-24%
O=S1(=O)CCOC[C@H](Cc2ccccc2)N1Cc1cccc(C(F)(F)F)c1,-51%,-15,?,18µM*,-8%,-26%
CCOC(=O)C(=CNc1ccc(N2CCOCC2)cc1)C(=O)OCC,-12%,-1,16µM*,?,12%,-19%
Cc1c(C(=O)N2CCOCC2)c(S(=O)(=O)Nc2ccc(C(C)C)cc2)c(C)n1C,-11%,42,?,13µM*,0%,-5%
Cc1ccc(S(=O)(=O)CCC(=O)N2CCN(c3ccc([N+](=O)[O-])cc3)CC2)cc1,-8%,-13,10µM*,18µM*,-1%,-7%
Cc1cccc2nc(-c3ccccn3)c(Nc3ccccc3)n12,-40%,.,4.1µM*,4.1µM*,.,?
COc1cc2c(-c3ccccc3)c(C)oc2cc1/C=N/NC(N)=S,6.3µM*,14,?,?,17%,?
Cc1ccc(-c2nnc(N3CCOCC3)c3ccccc23)cc1S(=O)(=O)N(C)C,-43%,-6,-13%,-24%,8%,23%
Cc1ccccc1-c1csc(C(C)(O)c2ccccc2)n1 (stereo not given),-28%,0,-23%,-19%,.,-21%
COc1ccc(NC(=O)c2nc(-c3ccc(C)cc3)n3c2CCCCC3)cc1,-21%,.,16µM*,?,.,?
